The values below come from PubChem BioAssay (Tox21).

Unmarked numbers belong to inactive results. Results filed as inconclusive are left out. Active and inactive are the calls of the source. Unless noted, the call rests on the fitted dose curve; in most records, active means well fitted curve in the direction sought with a large enough effect in the repeat runs; inconclusive means weak or mixed curves; inactive means no such curve, though single readings can be large; an effect the other way counts as inactive or inconclusive.

The nature of experiment [1]: qHTS assay to test for compound auto fluorescence at 535 nm (green) in HEK293 cells (AID 720680).
A short description of experiment [2]: qHTS assay to test for compound auto fluorescence at 460 nm (blue) in HEK293 cell free culture (AID 720681). The method in brief: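 Test compounds were pinned into cell-free culture medium (DMEM with 10% FBS) and fluorescence was read directly at Ex/Em 405/460 nm. Signals were expressed as fluorescence equivalents of triamterene, with DMSO vehicle as control.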
For orientation: In qHTS, concentration-response curves come from the screen itself.

Experiment [3] in a line: qHTS assay to test for compound auto fluorescence at 535 nm (green) in HEK293 cell free culture (AID 720682). In a few lines:
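Fluorescein serves as the green reference fluorophore; each compound's intrinsic emission at 535 nm (excitation 485 nm) is reported as an equivalent amount of that dye, measured in serum-containing DMEM without cells.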

Experiment [4] is described as follows: qHTS assay to test for compound auto fluorescence at 590 nm (red) in HepG2 cell free culture (AID 720684). In a few lines:
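Ex 540 / Em 590 nm read of compound in cell-free MEM (10% FBS). Rose Bengal sodium reference.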

The nature of experiment [5]: qHTS assay to test for compound auto fluorescence at 460 nm (blue) in HepG2 cell free culture (AID 720685). In a few lines: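 Cell-free plates of MEM plus 10% FBS received 23 nL compound or DMSO vehicle; blue-channel (405/460 nm) intensity scored against triamterene as reference fluorophore.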
Experiment [6] in a line: qHTS assay to test for compound auto fluorescence at 535 nm (green) in HepG2 cell free culture (AID 720686).
A short description of experiment [7]: qHTS assay to test for compound auto fluorescence at 460 nm (blue) in HepG2 cells (AID 720687). In a few lines:
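Cells (2,000/well in MEM with 10% FBS) attached overnight at 37 C, then were exposed to compound or DMSO for 1 hr at 37 C, 5% CO2. Fluorescence read at Ex/Em 405/460 nm, expressed as triamterene-equivalent signal.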

A short description of experiment [8]: qHTS assay for identifying genotoxic compounds that show differential cytotoxicity against isogenic chicken DT40 cell lines with known DNA damage response pathways - wild type cell line (AID 743012). Further: nearly all actives have a fitted effect of over 60% in size. Further: potency means the concentration at half of the fitted maximal effect. In a few lines: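 CellTiter-Glo luminescence readout of viability in wild type DT40 cells after 40 h compound exposure at 37 C/5% CO2; 300 cells/well; reagent incubated 30 min at room temperature before reading.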

The nature of experiment [9]: qHTS assay for identifying genotoxic compounds that show differential cytotoxicity against isogenic chicken DT40 cell lines with known DNA damage response pathways - Rev3 mutant cell line (AID 743014). Further: nearly all actives have a fitted effect of over 55% in size. Further: potency means the concentration at half of the fitted maximal effect.
Experiment [10] can be described thus: qHTS assay to identify small molecule antagonists of the androgen receptor (AR) signaling pathway - cell viability counter screen (AID 743033; further: nearly all actives have a fitted effect of over 45% in size).
Experiment [11] in a line: qHTS assay to test for compound auto fluorescence at 590 nm (red) in HEK293 cell free culture (AID 720683). In a few lines: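 Tox21 10K library compounds were pinned into cell-free DMEM with 10% FBS and fluorescence was read at excitation 540 nm. Activity is expressed as Rose Bengal sodium equivalency.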
Experiment [12] addresses Glucocorticoid receptor (Homo sapiens) (UniProt P04150). Kind of experiment: qHTS assay to identify small molecule agonists of the glucocorticoid receptor (GR) signaling pathway (AID 720691; active means well fitted activation curve with a large enough effect in the signal ratio in the repeat runs, not every such curve was filed as active; the % refers to the signal ratio). The method in brief: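 HeLa GR-bla reporter line; cells pre-incubated 4 h, compound in DMSO 18 h at 37 C; LiveBLAzer B/G FRET substrate 2 h RT; fluorescence intensity read-out.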
Experiment [13] shares this target. Kind of experiment: qHTS assay to identify small molecule antagonists of the glucocorticoid receptor (GR) signaling pathway (AID 720692; active means well fitted inhibition curve with a large enough effect in the signal ratio in the repeat runs, not every such curve was filed as active; the % refers to the signal ratio). The method in brief:
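Read-out: beta-lactamase FRET substrate fluorescence, 2 h at room temperature, in HeLa cells stably carrying a GRE-driven bla reporter. Compounds were co-incubated with 5 nM dexamethasone agonist (final) for 18 h at 37 C.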

Experiment [14] can be described thus: qHTS assay to identify small molecule antagonists of the glucocorticoid receptor (GR) signaling pathway - cell viability counter screen (AID 720693). Further: nearly all actives have a fitted effect of over 55% in size. Further: potency means the concentration at half of the fitted maximal effect.
Experiment [15] is described as follows: qHTS assay for identifying genotoxic compounds that show differential cytotoxicity against isogenic chicken DT40 cell lines with known DNA damage response pathways - Rad54/Ku70 mutant cell line (AID 743015). Further: nearly all actives have a fitted effect of over 60% in size. Further: potency means the concentration at half of the fitted maximal effect.
The target in experiment [16] is Androgen receptor (Homo sapiens) (UniProt P10275). Kind of experiment: qHTS assay to identify small molecule antagonists of the androgen receptor (AR) signaling pathway (AID 743035; active means well fitted inhibition curve with a large enough effect in the signal ratio in the repeat runs, not every such curve was filed as active; the % refers to the signal ratio). In a few lines:
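AR-bla HEK293 reporter cells; 4 h settle at 37C/5% CO2; compound + R1881 agonist, 16 h at 37C; LiveBLAzer B/G FRET substrate 2 h RT; fluorescence intensity read. qHTS format.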

Experiment [17] has the same target. Kind of experiment: qHTS assay to identify small molecule agonists of the androgen receptor (AR) signaling pathway using the MDA cell line (AID 743040; further: nearly all actives have a fitted effect of over 20% in size). The method in brief:
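Cell-based luciferase reporter: MDA-kb2, MMTV promoter (AR + GR response elements). 16 h compound exposure at 37C; ONE-Glo, 30 min RT, luminescence.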

Experiment [18] can be described thus: qHTS assay to identify small molecule antagonists of the androgen receptor (AR) signaling pathway using the MDA cell line - cell viability counter screen (AID 743041; further: nearly all actives have a fitted effect of over 45% in size). The method in brief:
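In this qHTS counter assay, fluorescence intensity after CellTiter-Fluor addition indicated viability of MDA-kb2 AR-luc cells given compounds and R1881 for 16 h at 37C.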

For experiment [19], the target named is Androgen receptor (Homo sapiens) (UniProt P10275). Kind of experiment: qHTS assay to identify small molecule antagonists of the androgen receptor (AR) signaling pathway using the MDA cell line (AID 743042; further: nearly all actives have a fitted effect of over 55% in size; further: potency means the concentration at half of the fitted maximal effect). In a few lines:
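MDA-kb2 cells (human breast carcinoma, stably carrying an MMTV-luciferase reporter responsive to AR and GR) were plated at 3,000 cells/well and preincubated 5 hr at 37C, then given compound plus R1881 agonist for 16 h. ONE-Glo luminescence was read.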
On the % scale 0 is the no-effect control and ±100 the full control effect.

Sequence of Glucocorticoid receptor (Homo sapiens) (P04150 whole entry, looked up): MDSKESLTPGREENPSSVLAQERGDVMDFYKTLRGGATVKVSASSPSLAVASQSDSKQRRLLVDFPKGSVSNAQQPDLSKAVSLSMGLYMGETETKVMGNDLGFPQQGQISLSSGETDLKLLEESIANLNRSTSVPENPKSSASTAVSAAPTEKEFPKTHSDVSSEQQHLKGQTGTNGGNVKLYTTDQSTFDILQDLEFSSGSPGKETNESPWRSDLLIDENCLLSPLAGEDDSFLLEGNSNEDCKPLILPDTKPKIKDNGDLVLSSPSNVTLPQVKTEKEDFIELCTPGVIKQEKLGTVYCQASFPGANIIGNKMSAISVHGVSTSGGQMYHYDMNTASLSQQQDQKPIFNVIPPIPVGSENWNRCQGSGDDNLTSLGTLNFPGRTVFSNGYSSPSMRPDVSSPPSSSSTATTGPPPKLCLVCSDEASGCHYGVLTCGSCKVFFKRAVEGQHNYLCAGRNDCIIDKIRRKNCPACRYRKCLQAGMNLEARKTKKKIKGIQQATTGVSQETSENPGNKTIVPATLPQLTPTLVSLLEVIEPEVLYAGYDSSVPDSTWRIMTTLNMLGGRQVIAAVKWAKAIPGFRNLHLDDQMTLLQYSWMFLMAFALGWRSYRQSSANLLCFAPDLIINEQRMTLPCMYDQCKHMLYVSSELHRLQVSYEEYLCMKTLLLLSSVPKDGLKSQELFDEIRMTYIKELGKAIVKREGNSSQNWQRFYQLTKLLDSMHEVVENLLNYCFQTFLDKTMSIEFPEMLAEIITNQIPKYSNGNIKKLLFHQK
Sequence of Androgen receptor (Homo sapiens) (P10275 whole entry, looked up): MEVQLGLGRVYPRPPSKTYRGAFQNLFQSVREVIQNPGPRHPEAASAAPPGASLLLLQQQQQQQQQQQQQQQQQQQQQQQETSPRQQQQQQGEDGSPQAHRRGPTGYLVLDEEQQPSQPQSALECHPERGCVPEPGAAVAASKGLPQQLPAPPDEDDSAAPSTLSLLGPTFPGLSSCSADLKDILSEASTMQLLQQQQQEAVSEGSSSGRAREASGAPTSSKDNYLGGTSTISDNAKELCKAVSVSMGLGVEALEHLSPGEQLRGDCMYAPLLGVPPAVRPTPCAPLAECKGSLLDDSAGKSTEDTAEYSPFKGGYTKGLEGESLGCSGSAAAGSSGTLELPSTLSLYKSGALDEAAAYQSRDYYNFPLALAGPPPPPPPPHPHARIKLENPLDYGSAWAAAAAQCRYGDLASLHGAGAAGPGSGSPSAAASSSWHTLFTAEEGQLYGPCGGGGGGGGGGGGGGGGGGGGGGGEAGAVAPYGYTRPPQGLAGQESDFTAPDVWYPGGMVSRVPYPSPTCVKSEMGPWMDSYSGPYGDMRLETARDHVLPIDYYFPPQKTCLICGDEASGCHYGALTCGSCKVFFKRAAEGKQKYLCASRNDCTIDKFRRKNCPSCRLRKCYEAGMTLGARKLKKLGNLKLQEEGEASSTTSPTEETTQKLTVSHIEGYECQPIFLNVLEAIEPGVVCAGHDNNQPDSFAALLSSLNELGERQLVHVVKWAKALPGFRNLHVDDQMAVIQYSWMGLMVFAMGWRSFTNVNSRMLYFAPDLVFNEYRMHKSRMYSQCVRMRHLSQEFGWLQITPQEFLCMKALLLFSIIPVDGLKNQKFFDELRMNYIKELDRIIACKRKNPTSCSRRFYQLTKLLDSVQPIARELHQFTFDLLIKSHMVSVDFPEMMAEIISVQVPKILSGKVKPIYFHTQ

For `C=C(C)c1ccccc1`, the call in experiment [1], in experiment [3], in [4] and in [6] was inactive. Moreover, the Potency entry in experiment [2], in experiment [5], in [7], in experiment [8], in experiment [9] and in experiment [10] was “inactive” throughout.

On to `O=C(O)CCC(=O)c1ccc(-c2ccccc2)cc1`, for which, in experiment [1], the fluorescence, % of fluorescein is -0.008% [at 18.6 µM]. Besides, in experiment [3], the activity change was 0.0155% [at 18.6 µM]. Besides, the values for the fluorescence, % of fluorescent control in experiment [11], in experiment [5] and in [7] were 0.387% [at 18.6 µM], -0.0525% [at 18.6 µM] and -0.0799% [at 18.6 µM], respectively. Further, the fluorescence, % of Rose Bengal in experiment [4] was -0.0571% [at 18.6 µM]. The fluorescence, % of fluorescein control in experiment [6] is -0.127% [at 18.6 µM]. Further, the Potency result in [12], in experiment [13], in experiment [14], in experiment [8], in experiment [9] and in experiment [15] was “inactive” throughout. For the same compound, the Potency entry in [10], in experiment [16], in experiment [17], in experiment [18] and in experiment [19] was “inactive” in each case.

Regarding `O=CNNC=O`, the compound was classed as inactive in [1], in experiment [3], in experiment [4] and in experiment [6]. Also, the Potency result in experiment [2], in experiment [5], in experiment [7], in [12], in [13] and in experiment [14] was “inactive” throughout. Moreover, the Potency result in experiment [8], in [15] and in [18] was “inactive” each time.

In the case of `O=C1c2ccccc2C(=O)c2c(O)ccc(O)c21`, the compound was classed as inactive in experiment [1], in experiment [3], in [4] and in experiment [6]. In addition, the Potency result in experiment [2], in experiment [5], in experiment [7], in experiment [12], in experiment [9] and in experiment [10] was “inactive” each time. The Potency result in experiment [18] is “inactive”. In addition, in [15], the Potency is 7.7 µM (active).

In the case of `O=C(NS(=O)(=O)/C=C/c1ccccc1)c1ccc(F)cc1Cl`, the outcome in experiment [1], in experiment [3], in experiment [4] and in [6] was inactive. Moreover, the Potency entry in [2], in experiment [5], in experiment [7], in [14], in experiment [8] and in experiment [15] was “inactive” throughout. Moreover, the Potency entry in [10] and in experiment [18] was “inactive” in each case.

With `CNS(=O)(=O)c1cc(C(=O)N2CCC(CCN3C4CCC3CC(n3c(C)nc5ccccc53)C4)(c3cccc(F)c3)CC2)c(Cl)cc1F` (stereo not given), the compound was classed as inactive in [1], in experiment [3], in experiment [4] and in experiment [6]. The Potency entry in experiment [2], in [5], in experiment [7] and in experiment [17] was “inactive” each time. For the same compound, the Potency is 54.9 µM (active) in [14]; 3.06 µM (active) in [8]; 5.45 µM (active) in [9]; 6.11 µM (active) in experiment [15]; 34.4 µM (active) in experiment [19].

For `CC(C)N=C=NC(C)C`, the compound was classed as inactive in experiment [1], in [3], in experiment [4] and in experiment [6]. The Potency result in experiment [2], in [5], in [7], in experiment [12], in experiment [13] and in experiment [14] was “inactive” each time. Also, the Potency result in experiment [8], in [15] and in experiment [10] was “inactive” throughout.

As to `COC(CC(C)CCCC(C)(C)O)OC` (stereo not given), the result in experiment [1], in [3], in experiment [11], in experiment [4] and in [6] was inactive. The Potency result in [5], in experiment [7], in [12], in [13], in experiment [14] and in experiment [8] was “inactive” each time. Moreover, the Potency entry in experiment [9], in experiment [15], in [10] and in experiment [18] was “inactive” throughout.

In the case of `O=S(=O)(O)CO`, the compound was classed as inactive in experiment [1], in experiment [3], in experiment [4] and in experiment [6]. In addition, the Potency entry in [2], in experiment [5], in [7], in [12], in experiment [13] and in experiment [14] was “inactive” each time. Further, the Potency result in experiment [8], in experiment [15], in experiment [10] and in experiment [18] was “inactive” each time.
